Screening results: PubChem BioAssay, several laboratories
A selection: hits, their analogues and other compounds. The true share with any hit is near 2.1%.
aSyn 5UTR inh – MLPCN primary screen, SNCA 5' untranslated region; alpha-synuclein 5'UTR reporter, inhibitor activity; inhibition, % (tested at 7.5 µM); 0.82% of 300,000 active; in the data active means inhibition above about 60%;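 further: H4 neuroglioblastoma cells stably carrying SNCA 5'UTR luciferase fusion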
BaF3 tox – parental Ba/F3 viability inhibition as JAK2V617F counter-screen | CellTiter-Glo ATP luminescence | inhibition, % at 5.6 µM | AID 1486 | 1.1% of 220,000 active;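 active means inhibition above a per-campaign cutoff, the mean inhibition of all tested compounds plus 3 SD, cut at about 27% in these data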
KLF5 inhibitor – suppresses KLF5 promoter-driven expression | DLD-1 KLF5 promoter-luciferase reporter, luminescence | inhibition, % at 5 µM | 0.23% of 290,000 active | AID 1700;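 active means inhibition above a per-plate limit of that plate's mean compound inhibition plus 3 SD, cut at about 60% in these data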;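 further: higher means less KLF5 promoter-driven luciferase light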
APP 5UTR inh – APP translation inhibition; SH-SY5Y APP 5'UTR-luciferase reporter, luminescence; 0.82% of 190,000 active; inhibition, % at 2 µM;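 active means inhibition above a set limit, derived from the sample mean plus 3 SD, cut at about 45% in these data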
IEC-6 cytotox – counter-screen for KLF5 inhibitors: cytotoxicity in IEC-6 cells | IEC-6 cytotoxicity, luminescence viability | inhibition, % at 5 µM | 0.78% of 290,000 active | AID 1825; in the data active means inhibition above about 22%
Ba/F3 V617F tox – lowers viability of Ba/F3 cells expressing EpoR and JAK2V617F. ATP luminescence. inhibition, % at 5.6 µM. 1.1% of 220,000 active;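 active means inhibition above the campaign mean plus 3 SD over all tested compounds, cut at about 24% in these data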;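 further: cytokine-independent growth of Ba/F3 cells driven by EpoR plus mutant JAK2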
A number is an active result; . = inactive; ? = inconclusive; / = no result shown.

SMILES	aSyn 5UTR inh	BaF3 tox	KLF5 inhibitor	APP 5UTR inh	IEC-6 cytotox	Ba/F3 V617F tox
CCOc1ccc(C2C(C(=O)c3ccco3)=C(O)C(=O)N2CCCn2ccnc2)cc1OC (configuration not stated)	.	/	.	/	.	/
Cn1c2ccccc2c2nnc(SCC(N)=O)nc21	.	/	.	/	.	/
CCOc1cc(/C=N/Nc2cccc(C(=O)O)c2)ccc1OC(=O)c1ccccc1	97.5	.	.	.	.	.
CCCCCCCCCCC[C@@H](C[C@@H]1OC(=O)[C@H]1CCCCCC)OC(=O)[C@H](CC(C)C)NC=O	.	.	.	/	.	.
CC1CC(C)CN(S(=O)(=O)c2ccc(C(=O)NCCCn3ccnc3)cc2)C1 (configuration not stated)	98	.	.	73	.	.
CC(C)c1c(C(=O)N/N=C2\CCc3ccccc32)nnn1-c1nonc1N	.	/	.	/	.	/
COc1ccc(/C=N/Nc2nncc3ccccc23)cc1	67	.	.	.	.	.
COc1ccc(N(CC(C)C)S(=O)(=O)c2nnc(NC(=O)CC(C)C)s2)cc1	.	/	.	/	.	/
O=C(NC1C2CC3CC(C2)CC1C3)c1ccc(Br)o1 (configuration not stated)	.	/	.	/	.	/
O=C(O)c1nn(CC(=O)N2CCN(c3ncc(C(F)(F)F)cc3Cl)CC2)c(=O)c2ccccc12	.	/	.	/	.	/
CCCCCCN1C=CC(=C2C(=O)c3ccccc3C2=O)C=C1	107	.	.	.	.	.
CCCN1CCC(=O)N(CCO)CC1	.	/	.	/	.	/
O=C(c1cc(-c2ccc(Cl)cc2Cl)on1)N1CCOCC1	79.8	.	.	.	.	.
COc1ccc(N(CC(=O)NC2CCCC2)C(=O)CCC(=O)Nc2nc(C)cs2)cc1OC	.	/	.	/	.	/
CC(C)c1ccccc1NC(=O)C1CC(=O)N(C2CCCC2)C1 (configuration not stated)	.	/	.	/	.	/
CCOc1ccc(S(=O)(=O)N2CCC(C(=O)NCCN3CCOCC3)CC2)cc1C	.	/	.	/	.	/
CSc1cccc(NC(=O)CN(C)S(=O)(=O)c2cnc[nH]2)c1	.	/	.	/	.	/
Cn1c(=O)cc(OCCCC(=O)NC2CCCC2)c2ccccc21	.	45	.	.	.	51
COc1ccccc1N1CCN(/N=C/C(Cl)=C/c2ccccc2)CC1	.	.	.	/	.	.
Nc1cc(F)ccc1N1CCCCCC1	.	57	.	.	.	39
CC(C)CCC(CCNCc1ccccn1)c1ccc(Cl)cc1 (configuration not stated)	.	/	.	/	.	/
Oc1ccc(-c2n[nH]c(C(F)(F)F)c2-c2ccccc2)c(O)c1	.	78	.	.	.	56
Cc1ccc2cc3c(N)c(C(=O)N4CC(=O)Nc5ccccc54)sc3nc2c1	82.1	.	.	.	.	.
COc1ccc2nc(N/C(N)=N/C(=S)Nc3cccc(C)c3)nc(C)c2c1	.	.	.	/	.	.
O=c1c2sc(-c3ccccc3)cc2nc2n1CCC2	82.4	.	.	.	.	.
SMILES	aSyn 5UTR inh	BaF3 tox	KLF5 inhibitor	APP 5UTR inh	IEC-6 cytotox	Ba/F3 V617F tox
O=C(N/N=C/c1sc2ccccc2c1O)c1cccc2ccccc12	91.6	.	.	48.5	.	.
Cn1c(-c2ccccc2)c[n+]2c1-c1ccccc1C2	.	63	.	.	.	85
O=[N+]([O-])c1ccc(CSc2nnc(-c3cccnc3)o2)cc1	.	/	.	/	.	/
CN(c1ccccc1C(=O)O)S(C)(=O)=O	.	.	.	.	.	.
COc1ccc(OC)c(NC(=O)CSc2ccc(-c3cccnc3)nn2)c1	.	/	.	/	.	/
COc1ccc(CN2CCC(CO)(Cc3cccc(C(F)(F)F)c3)CC2)cc1Cn1cccn1	.	.	.	.	.	.
O=C(Nc1cccc(Cl)c1)Nc1nccs1	.	.	.	.	.	.
Cc1c(NC(=O)C(C)Sc2ccccc2)c(=O)n(-c2ccccc2)n1C (configuration not stated)	.	.	.	58	.	.
O=C(NCC(=O)N1CC(O)CC1C(=O)N1CC(O)CC1C(=O)OCc1ccccc1)OCc1ccccc1 (configuration not stated)	.	.	.	.	.	.
COc1ccc(CCNc2nc(C)nc3c2nnn3Cc2ccccc2)cc1OC	.	/	.	/	.	/
CC(=O)c1c(C)[nH]c(C(=O)Nc2nc(C)cs2)c1C	86	.	.	.	.	.
O=C(CN1C(=O)/C(=C\c2ccccc2Cl)Oc2ccccc21)NCc1cccnc1	.	.	.	.	.	.
N=c1c2c(n(Cc3ccc(Cl)c(Cl)c3)c3c1CCC3)CCCC2	.	75.7	.	.	.	88.1
Cc1ccc(C(=O)N/C(=C\c2ccco2)C(=O)NCCN2CCOCC2)cc1C	.	/	.	/	.	/
CCOc1cc(/C=C2/NC(=S)NC2=O)ccc1OCc1ccc([N+](=O)[O-])cc1	62	.	.	.	.	.
C/C(=N\NC(=O)c1cc(-c2cccnc2)nc2ccccc12)c1ccc(O)cc1O	105.0	.	.	65.6	.	.
CC(C)(C)NC(=O)C(OC(=O)Cn1nnc(-c2ccc(F)cc2)n1)c1ccncc1 (configuration not stated)	.	93	.	.	.	.
Cc1c(Cl)cccc1NC(=O)c1ccccc1-c1ccccc1C(=O)O	.	/	.	/	.	/
O=C(O)c1[nH]c2ccc([N+](=O)[O-])cc2c1-c1ccccc1	.	.	.	/	.	.
S=C(NCCc1ccccc1)Nc1cccc2cnccc12	.	42	.	.	.	.
C=CC[n+]1ccc(/C=C2\C=Cc3cc(C)ccc3N2CC)c2ccccc21	/	84.6	.	.	38.9	99.8
CCN1CCN(Cc2ccc(NC(=O)c3ccc(C)c(NC(=O)c4ccc5n[nH]nc5c4)c3)cc2C(F)(F)F)CC1	.	/	/	/	/	/
O=[N+]([O-])c1nn(-c2ccccc2)n(O)c1=NC1CCN(Cc2ccccc2)CC1	76	.	.	.	.	.
COc1cccc(CNC(=O)CCC2CCCN(c3cc(C)nc(N4CCCC4)n3)C2)c1 (configuration not stated)	.	.	.	.	.	.
CCOC(=O)C1=NN(C(=O)c2cccc(Br)c2)C(O)(C(C)(C)C)C1 (configuration not stated)	105	.	.	/	.	.
SMILES	aSyn 5UTR inh	BaF3 tox	KLF5 inhibitor	APP 5UTR inh	IEC-6 cytotox	Ba/F3 V617F tox
CC(=O)Nc1nc2ccccc2n1CCOc1ccccc1Cl	73.3	.	.	.	.	.
CN(C)c1ccc(-c2nc3ccccc3n2C)cc1	?	53	.	.	.	44
Cc1ccc(C(C)C)c(OCC(=O)Nc2ccc3c(c2)nc(CCN2CCCCC2)n3C)c1	110	/	.	/	.	/
O=C(NCc1ccccc1Cl)C1CCCN1C(=O)Nc1ccccc1 (configuration not stated)	.	/	.	/	.	/
O=C1CC(=O)N(CCNc2ncc(C(F)(F)F)cc2Cl)C(=O)N1	.	.	.	.	.	.
Cc1nn(Cc2c(Cl)cccc2Cl)c(Cl)c1/C=N/NC(=O)c1cccnc1	.	.	.	.	.	.
